Assay outcomes (PubChem)
Sampled rows, rich in hits. Any-hit rate of the full collection: about 11%.
Pf growth 96h – inhibits malaria parasite growth, 96 h. P. falciparum luciferase reporter growth, 96 h. Potency, µM (doses to about 28.7 µM), most hits filed as inhibitors. 6.9% of 320,000 active. AID 504834
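Readout is luminescence from an integrated firefly luciferase in P. falciparum. Red cells, 2% hematocrit and 0.05% parasitemia final, were cultured with compound through two parasite generations (96 hours) at 37 C, 5% CO2.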
Vaccinia Venus – vaccinia inhibition (Venus reporter); Vaccinia virus Venus reporter expression, fluorescence; Potency, µM (top dose mostly 36.5 µM), actives largely listed as inhibitors; 0.46% of 330,000 active; AID 720580; calls by dose curve; tested in A549 cells; note: nearly all actives have a fitted effect of over 30% in size
HCV inhibitor – HCV inhibition; Huh7.5.1 HCVcc-Cre infection, luciferase reporter, 44 h; Potency, µM (highest dose often 41.8 µM), usual class: inhibitors; 3.4% of 340,000 active
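Whole-lifecycle infectious HCVcc-Cre system; cells 1,000/well, compound then virus (~0.5 moi) added 4 h after plating, 44 h culture. Luciferase read 15 sec following 15 min substrate incubation, room temp.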
Pf growth 48h – inhibits P. falciparum growth in the first generation, 48 h | P. falciparum luciferase growth in erythrocytes, 48 h | Potency, µM (top dose mostly 28.7 µM), hits mostly inhibitors | 5.9% of 310,000 active | AID 504832
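Here the parasites carry a stable luciferase gene and grow inside erythrocytes in Albumax-based RPMI medium with compound for one erythrocytic cycle. Activity is scored as loss of luminescent signal.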
Vaccinia mCherry – inhibitors of vaccinia virus infection (mCherry reporter signal). AID 720579. 0.63% of 310,000 active. Vaccinia virus mCherry reporter infection, fluorescence. Potency, µM (series often up to 36.5 µM), most hits filed as inhibitors; calls by dose curve; tested in A549 cells; note: nearly all actives have a fitted effect of over 35% in size
NS1 function inh – blocks influenza NS1 protein function | Potency, µM (titrated, usually from 46.1 µM) | 0.4% of 270,000 active | AID 2326; calls by dose curve; note: actives are rising curves; nearly all actives have a fitted effect of over 50% in size
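A cell-based growth assay was used: compounds that relieve NS1-induced slow growth of budding yeast raise OD600. Assay medium was yeast nitrogen base with ammonium sulphate and -URA supplement, pH 6.0, with 2% galactose.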
Hits are given with their value; . = inactive; ? = inconclusive; / = not tested or not shown; [ ] = remark or other dose. Unless noted, calls come from the whole dose curve; as a rule, active = well fitted inhibition curve with a large enough effect; inconclusive = small, poorly fitted or top-dose-only effect, or another doubt; inactive = no such curve, though single readings can be large or run the other way.

SMILES	Pf growth 96h	Vaccinia Venus	HCV inhibitor	Pf growth 48h	Vaccinia mCherry	NS1 function inh
CSc1nc(Sc2cccc(Cl)c2)c2ccccc2n1	?	.	.	?	/	.
COc1ccccc1CNC(=O)CCN1C(=O)COc2ccc(C)cc21	.	/	.	.	/	.
O=C(NNC(=O)C(c1ccccc1)c1ccccc1)c1ccccn1	2.6µM	?	6.3µM	3.7µM	?	.
COc1ccc(NC(=O)C2CCN(S(=O)(=O)c3ccc4c(c3)NC(=O)C(C)S4)CC2)cc1 (configuration not stated)	.	.	?	9.28µM	.	.
CCOc1ccccc1NC(=O)c1ccc2[nH]c(C)c(C)c2c1	?	.	?	15µM	?	?
CCC(c1nnnn1CCc1ccccc1)N1CCN(C(=O)c2ccco2)CC1 (configuration not stated)	9.28µM	.	.	.	.	.
O=C(Nc1nc2n(n1)C(c1ccccc1)CC(c1ccc(Cl)cc1)N2)c1ccco1 (configuration not stated)	?	?	.	13µM	/	.
Cc1ccccc1-c1cc(C(=O)Nc2sc(C(=O)OC(C)C)c(C)c2C#N)c2ccccc2n1	.[5.75 µM]	/	12.6µM	.	/	.
Cc1ccc(S(=O)(=O)NCCCN2CCOCC2)cc1C	/	.	.	.	.	.
CS(=O)(=O)Nc1ccc(C2=NN(C(=O)CCCC(=O)O)C(c3cccs3)C2)cc1 (configuration not stated)	1.9µM	.	.	.	.	.
CCN(CC)CCn1c2c(c(SCC(=O)Nc3ccc(C)c(F)c3)nc1=O)CCCC2	?	.	.	7.4µM	.	/
Cc1ccc(Nc2nc(NCCO)c3ccccc3n2)cc1C	?	?	12.6µM	0.465µM	.	.
N#Cc1c(N)nc(SCC(=O)OCc2ccccc2)c(C#N)c1-c1ccco1	4.1µM	/	.	?	/	.
NC(=O)C1c2ccccc2Oc2ccccc21	.	.	.	/	.	.
CNC(=O)CC1C(=O)N(c2ccc(Cl)cc2)C(=S)N1NC(=O)c1cccc(F)c1 (configuration not stated)	?	/	.	.[0.00184 µM]	/	.
CCOc1ccc(-n2nc3c(=O)[nH]nc(C)c3c2C)cc1	.	.	.	.	.	.
CN(CC(=O)Nc1ccc(Cl)c(C(F)(F)F)c1)C(=O)C1CCC1	?	.	?	?	.	/
CN(C)S(=O)(=O)c1ccc(Cl)c(NC(=O)CN2C(=O)NC(C)(C3CC3)C2=O)c1 (configuration not stated)	?	/	.	.	/	.
CCC(=O)O[C@]1(C(=O)CCl)[C@@H](C)C[C@H]2[C@@H]3CCC4=CC(=O)C=C[C@]4(C)[C@@]3(F)[C@@H](O)C[C@@]21C	4.1µM	.	.[8.37 µM]	4.7µM	.	.
CCCSc1ccc([C@@H]2[C@H]3C(=O)N(CC)C(=O)[C@H]3[C@]3(C(=O)OC)CCCN23)cc1OC	?	.	.	?	.	/
Cc1cc(NC(=O)CSc2ncnc3sccc23)no1	.	.	.	?	.	/
O=C(Nc1ccc2c(c1)OCO2)C1CC(c2ccccc2Cl)=NO1 (configuration not stated)	.	.	.	.	.	.
CC(C(=O)N1CCc2ccccc21)N(C)CC(=O)Nc1ccccc1Cl (configuration not stated)	16.5µM	/	.	?	/	/
Oc1ccc(N=Nc2c(O)ccc3ccccc23)cc1	?	.	14.1µM	?	?	.
O=C(N/N=C\c1cc(Cl)ccc1O)c1ccc(S(=O)(=O)N2CCCCC2)cc1	2.9µM	?	3.5µM	2.6µM	13µM	.
SMILES	Pf growth 96h	Vaccinia Venus	HCV inhibitor	Pf growth 48h	Vaccinia mCherry	NS1 function inh
Cc1ccc2nc(NC(=O)C3CCN(c4ncnc5sc(C)c(C)c45)CC3)sc2c1	?	.	.	.	.	.
COc1ccc(NC(=O)CCN2C(=O)c3cccc([N+](=O)[O-])c3C2=O)cc1	.	.	.	.	.	.
O=C1CC(N2CCN(c3ccc(F)cc3)CC2)C(=O)N1c1ccc2c(c1)OCO2 (configuration not stated)	?	/	.	.	/	.
CCOC(=O)c1c(C)[nH]c(C)c1S(=O)(=O)NCC1CCN(Cc2ccccc2F)CC1	.	/	.	.	/	.
COc1ccc(N2C(=O)C(C)(C)C2c2c(O)ccc3ccccc23)cc1 (configuration not stated)	.	.	?	8.3µM	.	.
N#CCOc1nc(N2CCCC2)nc(N2CCCC2)n1	.	/	?	/	/	.
CCC(Cc1ccccc1)NC(=O)CN(C)S(=O)(=O)c1ccc2c(c1)c(=O)n(C)c(=O)n2C (configuration not stated)	7.38µM	.	?	/	.	.
COc1ccc(Nc2nc(-c3cccs3)nc3ccccc23)cc1	.	?	4.5µM	.	.	.
Cc1ccc(CCNC(=O)CN(C)S(=O)(=O)c2ccc3c(c2)n(C)c(=O)c(=O)n3C)cc1	9.28µM	.	.	?	.	.
Cc1nn(-c2ccccc2)c2[nH]c(=O)c(CNc3ccc4c(c3)OCCO4)cc12	.[5.75 µM]	.	.	.	.	.
Cc1ccc(S(=O)(=O)NCc2ccc(C(=O)N3CCc4ccccc4C3)cc2)cc1	6.57µM	.	?	?	?	.
Cc1ccc(NS(=O)(=O)N2CCOCC2)cc1	?	.	.	.	.	.
CCOC(=O)C1CCN(S(=O)(=O)c2ccc(OC)c(C(=O)N3CCCCCC3)c2)CC1	.	.	.	.	.	.
CCc1cc2c(NCC(=O)O)ncnc2s1	.	.	.	/	/	.
